High-throughput results from PubChem.
This is a sample that favours compounds with a hit; in the whole collection about 3.4% have one here.
TEAD-YAP inh = TEAD-YAP interaction inhibition | AID 1259422 | inhibition, % at 9.12 µM | HEK-TIYL cells, TEAD-Gal4/YAP UAS-luciferase luminescence | 640,000 compounds, 1.4% hits; in the data active = inhibition above about 32%
GPR151 activ = human GPR151 activation. activation, % at 11.2 µM. PathHunter beta-arrestin GPR151 cells, luminescence. 650,000 compounds, 1% hits. AID 1508602. Q8TDV0; in the data active = activation above about 4.9%
FBW7 activator = human FBW7 E3 ligase activation, primary screen; Q969H0; AlphaScreen FBW7–phospho-cyclin E peptide binding, activator screen; normalized activity (activation), % at 26.1 µM; 650,000 compounds, 0.13% hits; AID 1259310; in the data active = normalized activity above about 1.9%;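 note: purified mutant Fbw7 with reduced substrate affinity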
Target sequence (Q969H0 whole entry, looked up): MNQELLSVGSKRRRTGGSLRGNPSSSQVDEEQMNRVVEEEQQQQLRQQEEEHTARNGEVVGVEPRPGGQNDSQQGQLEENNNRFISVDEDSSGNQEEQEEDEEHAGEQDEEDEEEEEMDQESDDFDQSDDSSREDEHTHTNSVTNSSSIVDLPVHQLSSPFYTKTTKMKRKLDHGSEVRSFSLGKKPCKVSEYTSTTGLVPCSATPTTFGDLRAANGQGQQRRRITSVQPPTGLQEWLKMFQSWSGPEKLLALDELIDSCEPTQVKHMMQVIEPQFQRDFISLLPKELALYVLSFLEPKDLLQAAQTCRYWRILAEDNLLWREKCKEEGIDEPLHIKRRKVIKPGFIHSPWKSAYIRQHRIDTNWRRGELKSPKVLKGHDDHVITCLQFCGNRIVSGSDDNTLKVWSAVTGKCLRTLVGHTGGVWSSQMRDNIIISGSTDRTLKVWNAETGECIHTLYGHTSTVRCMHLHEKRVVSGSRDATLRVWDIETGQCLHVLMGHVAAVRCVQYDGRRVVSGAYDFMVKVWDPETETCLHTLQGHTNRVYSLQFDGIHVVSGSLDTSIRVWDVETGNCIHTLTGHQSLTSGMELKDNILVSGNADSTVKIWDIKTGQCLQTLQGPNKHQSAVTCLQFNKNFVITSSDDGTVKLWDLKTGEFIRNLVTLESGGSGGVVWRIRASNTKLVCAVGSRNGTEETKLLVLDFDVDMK
MITF primary = human MITF inhibition, primary screen. O75030. AlphaScreen MITF homodimerization, bead proximity signal. inhibition, % at 2.6 µM. 650,000 compounds, 0.91% hits; in the data active = inhibition above about 50%
GPR151 confirm = human GPR151 activation, confirmation screen; shares compounds with GPR151 activ; GPR151 PathHunter beta-arrestin cells, luminescence, 90 min; % of EA-reagent control over plate median; activation, % at 11.2 µM; 6,700 tested, under 10 active;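 active = mean percent activation across replicates above the confirmation screen cutoff of 4.91%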
GPR119 ag = counter-screen for GPR151 activators: effect on human GPR119; shares compounds with GPR151 activ; GPR119 PathHunter beta-arrestin cells, luminescence, 90 min; 0 = compound-well median, 100 = enzyme-acceptor control; activation, % at 11.2 µM; 6,700 compounds, 0.3% hits;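 active = mean percent activation in the counterscreen above 29.09%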;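 note: counterscreen on off-target GPR119 to flag nonselective hits from the GPR151 activator screen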
Of the large screens only hits and unclear results are named; the others gave an inactive call (follow-up assays come after a bar, where shown); ! = repeats disagree.

COc1ccc(CCn2c(SCC(=O)c3ccc(F)cc3)nc3ccccc3c2=O)cc1OC	GPR151 activ 5.4 | GPR151 confirm inactive | GPR119 ag inactive
CCOc1ccc(N2CC(c3nc(-c4ccccc4)no3)CC2=O)cc1 (centres undefined)	none
CN1C(=O)CS/C1=C\C(=O)C(C)(C)C	none
CCOC(=O)c1c(C)oc2nc(CCl)[nH]c(=O)c12	GPR151 activ 12 | GPR151 confirm inactive | GPR119 ag inactive
CC(=O)c1ccc(NC(=O)c2ccccc2NS(=O)(=O)c2ccc(C)cc2)cc1	none
COc1ccc(C(=O)N/N=C\c2cccc([N+](=O)[O-])c2)cc1OC	none
COc1cc(C=O)ccc1OCc1ccc(C(=O)O)cc1	none
CCCN(C(=O)c1cccc(N)c1)c1c(C)n(C)n(-c2ccccc2)c1=O	GPR151 activ 5.5 | GPR151 confirm inactive | GPR119 ag inactive
COc1ccc(OCC(=O)N2c3ccccc3Sc3ccc(Cl)cc32)cc1	none
Cc1ccc(NC(=O)Cn2nnc(-c3ccccc3NC(=O)c3cccc(C)c3)n2)cc1	GPR151 activ 5.0 | GPR151 confirm inactive | GPR119 ag inactive
Cc1cccc(NC(=O)c2ccc3c(c2)OCCO3)n1	none
O=C(NC1CC1)c1cnc(NCCCN2CCCC2=O)s1	GPR151 activ 6.0 | GPR151 confirm inactive | GPR119 ag inactive
CCCCCCSc1nc2sc3c(c2c(=O)n1-c1ccc(OC)cc1)CC(C)(C)OC3	GPR151 activ 9.7 | GPR151 confirm inactive | GPR119 ag inactive
Cc1ccc(N(CC(=O)N2CCCCCC2)S(=O)(=O)c2ccccc2)cc1C	GPR151 activ 5.8 | GPR151 confirm inactive | GPR119 ag inactive
COc1ccc(NC(=O)CN2C(=O)CC(c3ccccc3)Sc3ccccc32)cc1OC (centres undefined)	GPR151 activ 7.4 | GPR151 confirm inactive | GPR119 ag inactive
N#CC1=C(N)Oc2c(ccc3cccnc23)C1c1ccc(Br)cc1 (centres undefined)	none
CCOC(=O)C1CCCN(C(=O)c2cccc(-n3c(=S)[nH]c4cc(Cl)ccc4c3=O)c2)C1 (centres undefined)	GPR151 activ 6.6 | GPR151 confirm inactive | GPR119 ag inactive
COC(=O)c1c(NC(=O)CC(C)C)sc(C)c1C	none
O=C(Oc1cccc(OC(=O)c2ccccc2F)c1)c1ccccc1F	GPR151 activ 5.6 | GPR151 confirm inactive | GPR119 ag inactive
CC1(CCc2ccccc2)NC(=O)N(N)C1=O (centres undefined)	GPR151 activ 6.7 | GPR151 confirm inactive | GPR119 ag inactive
Cc1cc(C)c2sc(NC(=O)c3cc4ccccc4o3)nc2n1	none
CCN(CC)CCNC(=O)c1cc(Cl)c(N)cc1OC	GPR151 activ 6.6! | GPR151 confirm inactive | GPR119 ag inactive
Cc1cc(=O)oc2cc(OC(=O)c3ccco3)ccc12	none
COC(=O)c1ccc(NC(=O)/C(=C\c2ccc(OC)c(OC)c2)NC(=O)c2ccc(Cl)cc2)cc1	GPR151 activ 7.8 | GPR151 confirm inactive | GPR119 ag inactive
Clc1cccc(OCCCCn2ccnc2)c1	none
CN1CCN(C(=O)c2ccc(CS(=O)Cc3ccccc3Cl)o2)CC1 (centres undefined)	none
c1ccc(CN2CCC(Nc3ncc(-c4cccs4)cn3)CC2)cc1	GPR151 activ 6.8 | GPR151 confirm inactive | GPR119 ag inactive
Cc1ccc(CNC(=O)c2c(O)c3c([nH]c2=O)CCCC3)cc1	none
CCc1cccc(NC(=O)CCC(=O)Nc2cccc(CC)c2)c1	GPR151 activ 7.5 | GPR151 confirm inactive | GPR119 ag inactive
COc1cc(C2C(C#N)=C(N)Oc3n[nH]c(-c4ccccc4)c32)cc(OC)c1OC(C)=O (centres undefined)	none
COc1cccc2cc(-c3ccc4c(c3)OCO4)c(=O)oc12	GPR151 activ 5.2 | GPR151 confirm inactive | GPR119 ag inactive
COC(=O)c1ccccc1NC(=O)/C=C/c1ccc(Cl)cc1	none
COc1cc(/C=C2\C(=O)ON=C2c2ccccc2)ccc1OCc1ccc(Cl)cc1	none
COc1ccc(CCN(C)C2CCCN(Cc3ccncc3)C2)cc1OC (centres undefined)	GPR151 activ 9.1 | GPR151 confirm inactive | GPR119 ag inactive
CC(=O)Nc1ccc(NC(=O)CSc2nnc3c(n2)[nH]c2ccccc23)cc1	none
Clc1cnc2nc(-c3cccnc3)[nH]c2c1	none
CNc1nc(-c2ccc3c(c2)CCN3S(C)(=O)=O)cs1	GPR151 activ 6.8 | GPR151 confirm inactive | GPR119 ag inactive
C=CCOc1ccccc1CN1CCN(Cc2ccsc2)C(CCO)C1 (centres undefined)	GPR151 activ 6.1 | GPR151 confirm inactive | GPR119 ag inactive
COC(=O)c1ccc(NC(=O)CCS(=O)(=O)c2ccc(OC)cc2)cc1	GPR151 activ 5.0 | GPR151 confirm inactive | GPR119 ag inactive
CCOC(=O)c1c(NC(=O)CSc2nnc(CNC(=O)c3cc(OC)cc(OC)c3)n2Cc2ccccc2)sc2c1CCCC2	GPR151 activ 5.0 | GPR151 confirm inactive | GPR119 ag inactive
COc1ccc(C)cc1NC(=O)C1CCN(C(=O)c2cc(OC)c(OC)c(OC)c2)CC1	none
CCOc1ccccc1CN1CCN(C2CCN(c3ccccc3F)CC2)CC1CCO (centres undefined)	GPR151 activ 11 | GPR151 confirm inactive | GPR119 ag inactive
O=C(CSc1nc2ccsc2c(=O)n1Cc1ccccc1)NCCC1=CCCCC1	GPR151 activ 8.7 | GPR151 confirm inactive | GPR119 ag inactive
COc1ccccc1C(CC(=O)Nc1nccs1)c1ccc2c(c1)OCO2 (centres undefined)	GPR151 activ 6.6 | GPR151 confirm inactive | GPR119 ag inactive
CCOc1ccc(NSc2ccccc2[N+](=O)[O-])cc1	none
CC(C)CC(=O)NC(c1ccc2c(c1)OCO2)c1c(O)ccc2ccccc12 (centres undefined)	GPR151 activ 5.2 | GPR151 confirm inactive | GPR119 ag inactive
COc1cc(-c2nc3sc4c(c3c(=O)[nH]2)CCCC4)ccc1OC(=O)c1ccc(Cl)cc1	none
CCc1ccccc1N(CC(=O)NC1CC2CCC1C2)S(C)(=O)=O (centres undefined)	GPR151 activ 5.6 | GPR151 confirm inactive | GPR119 ag inactive
O=C(Cn1cnc2ccccc2c1=O)Nc1nc(-c2cccs2)cs1	none
O=S(=O)(NCc1cn2ccccc2n1)c1ccc(Oc2ccccc2)cc1	none
Cc1nn(CC(=O)OCC(=O)NC(=O)c2ccc(OC(F)F)cc2)c(C)c1[N+](=O)[O-]	GPR151 activ 6.6 | GPR151 confirm inactive | GPR119 ag inactive
Cc1c(N(C)C(=O)c2ccccc2)c(=O)n(-c2ccccc2)n1C	none
CCOc1cc(CNCCO)ccc1OCc1ccccc1	none
C#CCN1CCc2cc(OC)c(OC)cc2C1C (centres undefined)	GPR151 activ 6.4 | GPR151 confirm inactive | GPR119 ag inactive
CCN(CC)c1nc(C)c([N+](=O)[O-])c(C)c1C(N)=O	GPR151 activ 6.5 | GPR151 confirm inactive | GPR119 ag inactive
O=C(O)COc1ccc(/C=N/NC(=O)Cn2nnc(-c3ccccc3Cl)n2)cc1	GPR151 activ 7.8 | GPR151 confirm inactive | GPR119 ag inactive
